Measurements reported in PubChem BioAssay (NCI).
Several values for one entry are separate records, joined by “and”; a condition that tells them apart may be missing. Equal values may be shown once. This is part of a sample that, as a whole, favours compounds with a hit. Of some 83,000 tested, about 20% had one in any assay.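 Single-concentration screen, 48 h exposure, 96-well plates. Endpoint: percent growth. Below 10 = active.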 Activity calls are given as the source filed them.

Key:
Experiment in all cases: NCI-60 one-dose screen, 48 h (100 = growth as untreated, 0 = no growth, -100 = all killed)
Conditions in all cases: 10 µM unless noted
NCI-H23 lung = test system: NCI-H23 lung
NCI-H226 lung = test system: NCI-H226 lung
NCI-H322M lung = test system: NCI-H322M lung
HOP-62 NSCLC = test system: HOP-62 NSCLC
NCI-H460 lung = test system: NCI-H460 lung
A549/ATCC NSCLC = test system: A549/ATCC NSCLC
786-0 renal = test system: 786-0 renal
COLO 205 colon = test system: COLO 205 colon
DU-145 prostate = test system: DU-145 prostate
K-562 leukemia = test system: K-562 leukemia
MALME-3M melanoma = test system: MALME-3M melanoma
MDA-MB-231 breast = test system: MDA-MB-231 breast
RXF 393 renal = test system: RXF 393 renal
SF-268 CNS = test system: SF-268 CNS
SF-295 CNS = test system: SF-295 CNS
SF-539 CNS = test system: SF-539 CNS
UACC-257 melanoma = test system: UACC-257 melanoma
M14 melanoma = test system: M14 melanoma
NCI-H522 lung = test system: NCI-H522 lung
HOP-92 NSCLC = test system: HOP-92 NSCLC

Measured: growth

C/C=C(/C)C(=O)O[C@H]1CC[C@@]2(C)[C@@H]3CC[C@H]4[C@]5(O)C[C@H](O)[C@@]6(O)[C@@H](CN7C[C@@H](C)CC[C@H]7[C@@]6(C)O)[C@]5(O)C[C@@]42O[C@@]13O
active: HOP-62 NSCLC -56.5%
inactive: NCI-H23 lung 106% | NCI-H226 lung 102% | NCI-H322M lung 97.9% | NCI-H460 lung 110% | A549/ATCC NSCLC 94% | 786-0 renal 89.9% | COLO 205 colon 118% | DU-145 prostate 138% | K-562 leukemia 136% | MALME-3M melanoma 92.7% | MDA-MB-231 breast 130% | RXF 393 renal 108% | SF-268 CNS 116% | SF-295 CNS 100% | SF-539 CNS 111% | UACC-257 melanoma 102% | M14 melanoma 102%

OCCN=Cc1c[nH]c2ccccc12
inactive: NCI-H23 lung 91.6% | NCI-H226 lung 83.5% | NCI-H322M lung 102% | HOP-62 NSCLC 85.1% | NCI-H460 lung 103% | NCI-H522 lung 95.2% | A549/ATCC NSCLC 95.2% | 786-0 renal 95.7% | COLO 205 colon 112% | DU-145 prostate 114% | MALME-3M melanoma 104% | MDA-MB-231 breast 68.6% | RXF 393 renal 118% | SF-268 CNS 107% | SF-295 CNS 89.9% | SF-539 CNS 99.4% | UACC-257 melanoma 110% | M14 melanoma 97.3%

CCCCOC(N)=O
inactive: NCI-H23 lung 100% | NCI-H226 lung 103% | NCI-H322M lung 102% | HOP-62 NSCLC 105% | NCI-H460 lung 106% | NCI-H522 lung 106% | A549/ATCC NSCLC 109% | 786-0 renal 104% | COLO 205 colon 108% | DU-145 prostate 109% | K-562 leukemia 102% | MDA-MB-231 breast 109% | SF-268 CNS 104% | SF-295 CNS 105% | SF-539 CNS 109% | UACC-257 melanoma 110% | M14 melanoma 97.5%

Oc1ccccc1C=NCCN=Cc1ccccc1O.[Fe]
inactive: NCI-H23 lung 86.1% | NCI-H226 lung 85% | HOP-62 NSCLC 74.9% | NCI-H460 lung 59.7% | HOP-92 NSCLC 98.7% | NCI-H522 lung 47.5% | A549/ATCC NSCLC 61.6% | 786-0 renal 102% | COLO 205 colon 108% | DU-145 prostate 104% | K-562 leukemia 85.3% | MALME-3M melanoma 69.7% | MDA-MB-231 breast 34.9% | RXF 393 renal 98.8% | SF-268 CNS 97.4% | SF-295 CNS 85% | SF-539 CNS 88.8% | UACC-257 melanoma 46.9% | M14 melanoma 93.9%

C=CCOC(=O)C(Br)CC (stereo not given)
inactive: NCI-H23 lung 99% | NCI-H226 lung 101% | NCI-H322M lung 108% | HOP-62 NSCLC 108% | NCI-H460 lung 104% | NCI-H522 lung 99.2% | A549/ATCC NSCLC 107% | 786-0 renal 106% | COLO 205 colon 103% | DU-145 prostate 108% | K-562 leukemia 107% | MALME-3M melanoma 99.9% | MDA-MB-231 breast 93.6% | RXF 393 renal 118% | SF-268 CNS 106% | SF-295 CNS 109% | SF-539 CNS 100% | UACC-257 melanoma 104% | M14 melanoma 109%

CCN1C(=O)NC(=O)C(C)(N2C(=O)c3c(F)c(F)c(F)c(F)c3C2=O)C1=O (stereo not given)
inactive: NCI-H23 lung 32.3% | NCI-H226 lung 105% | HOP-62 NSCLC 101% | NCI-H460 lung 22.8% | A549/ATCC NSCLC 43.1% | 786-0 renal 37.4% | DU-145 prostate 31.9% | SF-295 CNS 84.1% | SF-539 CNS 18.6% | UACC-257 melanoma 38.5% | M14 melanoma 24.4%
active: HOP-92 NSCLC -42.6% | NCI-H522 lung -76.6% | COLO 205 colon -51.4% | K-562 leukemia -71.2% | MALME-3M melanoma -39.6% | MDA-MB-231 breast 9.99% | RXF 393 renal -63.8% | SF-268 CNS 5.09%

O=[N+]([O-])c1ccc(CI)cc1
inactive: NCI-H23 lung 101% | NCI-H226 lung 94.6% | NCI-H322M lung 106% | NCI-H460 lung 101% | A549/ATCC NSCLC 101% | 786-0 renal 94% | COLO 205 colon 88.8% | DU-145 prostate 105% | K-562 leukemia 12.3% | MALME-3M melanoma 85.6% | MDA-MB-231 breast 102% | SF-268 CNS 84% | SF-295 CNS 110% | SF-539 CNS 56.9% | UACC-257 melanoma 80.9% | M14 melanoma 71.6%

O=C(O)C(Br)CBr (stereo not given)
inactive: NCI-H23 lung 99.2% | NCI-H226 lung 103% | NCI-H322M lung 92.5% | HOP-62 NSCLC 101% | NCI-H460 lung 102% | NCI-H522 lung 75.9% | A549/ATCC NSCLC 97.6% | 786-0 renal 96.4% | COLO 205 colon 111% | DU-145 prostate 106% | K-562 leukemia 104% | MDA-MB-231 breast 126% | SF-268 CNS 103% | SF-295 CNS 98.1% | SF-539 CNS 98.5% | UACC-257 melanoma 97.7% | M14 melanoma 90.2%

O=[N+]([O-])c1c(Cl)cc(Cl)c([N+](=O)[O-])c1Cl
inactive: NCI-H23 lung 98.3% | NCI-H226 lung 117% | NCI-H322M lung 119% | NCI-H460 lung 95.8% | HOP-92 NSCLC 99.6% | NCI-H522 lung 36.6% | A549/ATCC NSCLC 108% | 786-0 renal 126% | COLO 205 colon 96% | DU-145 prostate 81.3% | K-562 leukemia 103% | MALME-3M melanoma 175% | MDA-MB-231 breast 110% | RXF 393 renal 131% | SF-268 CNS 96% | SF-539 CNS 110% | UACC-257 melanoma 62.9% | M14 melanoma 97.2%

Nc1ccc(P(=O)(O)O)cc1
inactive: NCI-H23 lung 101% and 96.7% | NCI-H226 lung 102% and 100% | NCI-H322M lung 104% and 99.3% | NCI-H460 lung 113% and 103% | HOP-92 NSCLC 95.3% and 90.3% | NCI-H522 lung 111% and 88.8% | A549/ATCC NSCLC 102% and 94.4% | 786-0 renal 113% and 91.2% | COLO 205 colon 111% and 105% | DU-145 prostate 119% and 107% | K-562 leukemia 110% and 104% | MALME-3M melanoma 101% and 95.7% | MDA-MB-231 breast 114% and 103% | RXF 393 renal 117% and 102% | SF-268 CNS 113% and 107% | SF-295 CNS 99.5% and 93.4% | SF-539 CNS 88.6% and 100% | UACC-257 melanoma 104% and 99.2% | M14 melanoma 121% and 100%

CC1(C)CN=C(NN=C(/C=C/c2ccc(C(F)(F)F)cc2)/C=C/c2ccc(C(F)(F)F)cc2)NC1
inactive: NCI-H322M lung 31.4%
active: NCI-H23 lung -43% | NCI-H226 lung -15.1% | HOP-62 NSCLC -85.5% | NCI-H460 lung -54% | NCI-H522 lung -76.6% | 786-0 renal -90.2% | COLO 205 colon -91.6% | DU-145 prostate -13.7% | K-562 leukemia -37.5% | MALME-3M melanoma -58.8% | MDA-MB-231 breast -83.1% | SF-268 CNS -34.5% | SF-295 CNS -70.8% | SF-539 CNS -78.4% | UACC-257 melanoma -45.9% | M14 melanoma -71.7%

C=CC1CN2CCC1CC2C(O)c1ccnc2ccccc12 (stereo not given)
inactive: NCI-H23 lung 24.4% | NCI-H226 lung 112% | NCI-H322M lung 145% | HOP-62 NSCLC 121% | NCI-H460 lung 118% | NCI-H522 lung 24.2% | 786-0 renal 108% | COLO 205 colon 104% | DU-145 prostate 111% | K-562 leukemia 231% | MALME-3M melanoma 140% | MDA-MB-231 breast 125% | SF-268 CNS 120% | SF-295 CNS 121% | SF-539 CNS 121% | UACC-257 melanoma 158% | M14 melanoma 133%

CCCC(C)SP(=S)(SC(C)CCC)SC(C)CCC (stereo not given)
inactive: NCI-H23 lung 95.5% | NCI-H226 lung 88.8% | HOP-62 NSCLC 101% | NCI-H460 lung 98.9% | HOP-92 NSCLC 94.7% | NCI-H522 lung 90.9% | 786-0 renal 98.9% | COLO 205 colon 98.6% | DU-145 prostate 108% | K-562 leukemia 112% | MALME-3M melanoma 87.6% | MDA-MB-231 breast 113% | RXF 393 renal 95.5% | SF-268 CNS 104% | SF-295 CNS 101% | SF-539 CNS 103% | M14 melanoma 94.4%

Cc1cc[n+](CCc2ccccc2)cc1
inactive: NCI-H23 lung 90.5% and 111% | NCI-H322M lung 96% and 96.5% | HOP-62 NSCLC 87.9% and 114% | NCI-H460 lung 110% and 103% | NCI-H522 lung 94.8% and 85.5% | 786-0 renal 89.7% and 100% | COLO 205 colon 127% and 119% | DU-145 prostate 95.3% and 115% | K-562 leukemia 85.7% and 89.1% | MALME-3M melanoma 75.4% and 88.6% | MDA-MB-231 breast 115% and 117% | SF-268 CNS 98.6% and 108% | SF-295 CNS 111% and 97.7% | SF-539 CNS 97.5% and 107% | UACC-257 melanoma 103% and 95% | M14 melanoma 97.2% and 105%

CC[C@H](C)[C@H](NC(=O)c1cnccn1)C(=O)N(C)[C@H](C[C@@H](OC(C)=O)c1nc(C(=O)N[C@@H](Cc2ccccc2)C[C@H](C)C(=O)OC)cs1)C(C)C
active: NCI-H460 lung 8.2% | NCI-H522 lung -24.6% | COLO 205 colon -20.3% | DU-145 prostate 6.92% | K-562 leukemia 5.13% | MDA-MB-231 breast -4.71% | SF-295 CNS -5.89% | SF-539 CNS -21.9% | M14 melanoma -5.51%
inactive: NCI-H226 lung 33.6% | NCI-H322M lung 46.3% | HOP-62 NSCLC 17.6% | HOP-92 NSCLC 16.9% | A549/ATCC NSCLC 19.2% | 786-0 renal 24.2% | MALME-3M melanoma 69.6% | RXF 393 renal 17.4% | SF-268 CNS 19.4% | UACC-257 melanoma 44.3%

CCOC(=O)P(=O)(OCC)OCC
inactive: NCI-H23 lung 112% | NCI-H226 lung 106% | HOP-62 NSCLC 109% | NCI-H460 lung 116% | HOP-92 NSCLC 94.9% | NCI-H522 lung 85.7% | A549/ATCC NSCLC 101% | 786-0 renal 113% | COLO 205 colon 112% | DU-145 prostate 115% | K-562 leukemia 121% | MALME-3M melanoma 122% | MDA-MB-231 breast 110% | RXF 393 renal 115% | SF-268 CNS 104% | SF-295 CNS 126% | SF-539 CNS 106% | UACC-257 melanoma 102% | M14 melanoma 116%
